PAX8 inh HTS: inhibitors of PAX8-driven TPO luciferase reporter, primary screen, RMG-I cells, single concentration; actives 1.2% (n = 360,000); SteadyGlo, 24 h; inhibition, % at 12.6 µM; AID 652154, 2013;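 active means mean replicate inhibition at least 60% with every replicate also reaching 60%; inconclusive means only one of the two criteria is met; inactive means mean below 60% and not all replicates reaching 60%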;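 further: luciferase light reporting Pax8 driven TPO promoter activity; plate controls were median of neutral control wells for no effect and mitoxantrone controls for full effect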
TWEAK-Fn14 inh: inhibitors of TWEAK-Fn14 signaling, primary screen, luciferase reporter cells, uHTS; TWEAK-stimulated Fn14 reporter cells, luciferase luminescence, 8 h; inhibition, % at 10 µM; actives 2% (n = 360,000); AID 1159606, 2016; in the data active means inhibition above about 50%
EWS-Fli block: EWS/Fli-driven NR0B1 reporter inhibitors, primary screen, A673 cells, NR0B1 luciferase, luminescence, MLPCN library | viability-normalised | inhibition, % at 12.6 µM | actives 0.67% (n = 350,000) | AID 651661, 2012;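 active means mean inhibition of at least 50% after viability correction, with every replicate also passing that limit; inconclusive means mean reaches 50% but only one of two replicates passes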;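 further: firefly luciferase signal divided by Alamar Blue viability fluorescence both relative to DMSO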
LGR2 antag: inhibitors of bursicon-induced LGR2 CRE-luciferase signal, primary screen, cell-based, HEK293, CRE-luciferase reporter, bursicon stimulation. inhibition, % at 9.99 µM. AID 720647, 2013. Drosophila bursicon receptor LGR2 (rickets). actives 0.35% (n = 380,000). bursicon-stimulated, 4 h;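 active means drop in luminescence signal, shown as inhibition above about 50% in the replicate tests, limit read from the data, passing the limit was not always enough; inconclusive means probably only some replicates passing the limit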;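 further: agonist challenge used bursicon conditioned medium at about half maximal strength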
TROY NFkB inh: inhibitors of TROY-driven NF-kB signaling, primary screen, Q293 LMP1-TROYcd cells, NF-kB luciferase, uHTS. Q293 LMP1-TROYcd NF-kB luciferase reporter, 4 h. actives 0.98% (n = 360,000). inhibition, % at 10 µM;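 active means compounds whose plate-normalised and pattern-corrected inhibition of the luciferase reporter signal at the single screening dose is 50% or more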
The depositor's hits bear a star; u = inconclusive; x = no result given; ! = not active in a repeat. The list is not random: actives were taken first. Their share in the collection is about 2.8%.

SMILES	PAX8 inh HTS	TWEAK-Fn14 inh	EWS-Fli block	LGR2 antag	TROY NFkB inh
CC(C)CCn1cnc2c(sc3nc4c(cc32)CSC(C)(C)C4)c1=O	-68	68*	-10	13	67*
CCc1nc(Sc2nnnn2-c2ccccc2)c2c3c(sc2n1)CCCC3	20	93*	-3	55*	55*
Cc1noc(C)c1COc1ccccc1C(=O)N1CCN(c2cccc(Cl)c2)CC1	15	-8	33	21	14
O=C(CCNS(=O)(=O)c1ccc(Br)cc1)Nc1cccc(F)c1	7	99*	13	-5	4
Cc1ccc(NC(=O)CSc2ccccc2)cc1S(=O)(=O)N1CCCCC1	11	18	13	5	17
O=C(C[C@@H]1CC[C@@H](NS(=O)(=O)c2ccccc2)[C@@H](CO)O1)NCc1ccc(Cl)c(Cl)c1	9	x	0	-5	x
O=C(CCN1C(=O)NC2(CCCC2)C1=O)Nc1ccc(-c2nc3ccccc3s2)cc1	-85	60*	27	3	43
COc1cc(C)ccc1OCC(=O)OCC(=O)c1[nH]c(C)c(C(C)=O)c1C	x	-9	-4	3	-1
C[C@H](CO)N1C[C@H](C)[C@@H](CN(C)C(=O)Nc2ccc(C(F)(F)F)cc2)Oc2c(NC(=O)Nc3ccc(F)cc3)cccc2C1=O	-3	x	1	-18	x
CC1(C)SC(=S)N(NC(=O)Nc2cccc3ccccc23)C1N(O)C(=O)Nc1ccccc1 (configuration not stated)	18	22	4	1	55*
C[C@@H]1CCCCO[C@H](CN(C)C(=O)NC2CCCCC2)[C@H](C)CN([C@@H](C)CO)C(=O)c2cc(NS(C)(=O)=O)ccc2O1	5	x	-2	11	x
Cc1ccccc1OCC(=O)Nc1cccc(C(=O)O)c1	93*	59*	83*	101*	18
C[C@@H]1CN([C@@H](C)CO)C(=O)Cc2cc(NC(=O)Cn3cnnn3)ccc2O[C@H]1CN(C)CC1CC1	x	x	-2	-6	x
Cc1cc2ccccn2c1C(=O)c1ccc(N/N=C/c2ccc(C(=O)O)cc2)c([N+](=O)[O-])c1	15	49	2	4	35
CC(=O)N(C1=C(N)C(=O)c2ccccc2C1=O)C(C)C	7	18	-30	2	1
Cc1ccc(S(=O)(=O)c2c(N)n(NC(=O)c3ccccc3C)c3nc4ccccc4nc23)cc1	-57	14	x	x	-39
C[C@@H]1CN([C@@H](C)CO)C(=O)Cc2cc(NC(=O)Nc3ccc(C(F)(F)F)cc3)ccc2O[C@@H]1CN(C)C(=O)Nc1cccc2ccccc12	43	x	68*	5	x
O=C(COC(=O)c1ccccc1[N+](=O)[O-])c1ccc(C2CCCCC2)cc1	x	81*	x	x	78*
O=c1c(Cl)c(Cl)cnn1Cc1ccc(F)cc1	55	81*	41	u	2
C=CCN1C(=O)N(c2ccc(F)cc2)C(=O)C1CC(=O)Nc1ccc(Cl)cc1 (configuration not stated)	8	80*	-1	-6	3
CC1(C(=O)O)CCCN1C(=O)c1ccccc1OC(F)(F)F (configuration not stated)	73*	-27	-12	7	6
CNC(=O)COC(=O)c1ccccc1C(=O)c1ccc(Cl)c([N+](=O)[O-])c1	31	101*	3	102*	74*
CC(C)NC(=O)N(C)C[C@@H]1Oc2ccc(NS(=O)(=O)c3cccs3)cc2C(=O)N([C@@H](C)CO)C[C@@H]1C	x	x	-3	3	x
Cc1nn(C(C)(C)C)c(C)c1/C=N/OC(=O)Nc1ccc(Cl)cc1	79*	103*	87*	99*	82*
CCC(=O)N(C)C[C@@H]1Oc2cc(-c3cccc(F)c3)ccc2S(=O)(=O)N([C@@H](C)CO)C[C@@H]1C	x	x	-5	-9	x
SMILES	PAX8 inh HTS	TWEAK-Fn14 inh	EWS-Fli block	LGR2 antag	TROY NFkB inh
CC(C)c1nnc(NC(=O)CCCC(=O)O)s1	x	76*	x	x	x
C[C@@H]1CN([C@@H](C)CO)C(=O)c2cc(NS(=O)(=O)c3cccs3)ccc2O[C@@H](C)CCCCO[C@H]1CN(C)Cc1ccc(C(F)(F)F)cc1	84*	x	17	41	x
Cc1cc2c(c(C)c1CCO[C@@H]1O[C@H](CO)[C@@H](O)[C@H](O)[C@H]1O)C(=O)[C@@H](C)[C@@H]2O	86*	3	-15	2	0
O=[N+]([O-])c1ccc(Sc2ccncn2)c([N+](=O)[O-])c1	105*	77*	33	u	41
C[C@H](CO)N1C[C@H](C)[C@@H](CN(C)Cc2ccccc2)OCCCC[C@H](C)Oc2ccc(NC(=O)Nc3ccc(C(F)(F)F)cc3)cc2C1=O	95*	x	10	0	x
CSc1ncccc1C(=O)OCC(=O)c1cc(C)n(CC2CCCO2)c1C (configuration not stated)	-171	76*	-82	5	62*
CCC(C)N1C(=O)S/C(=C/c2ccc(N3CCOCC3)cc2C)C1=O (configuration not stated)	-56	51*	-1	-69	33
COc1cc([N+](=O)[O-])ccc1NC(=S)NNC(=O)c1ccc2c(c1)OCO2	-22	-26	x	1	23
C[C@H]1CN([C@@H](C)CO)C(=O)c2cccc(NS(=O)(=O)c3cccs3)c2O[C@H]1CN(C)C(=O)NC1CCCCC1	x	x	-3	-4	x
C[C@H](CO)N1C[C@H](C)[C@H](CN(C)C(=O)Nc2ccc(-c3cccs3)cc2)OCc2cnnn2CCCC1=O	72*	-4	-13	-7	-5
Cc1ccc(CC#N)c(-c2c(CC#N)ccc(C)c2C)c1C	7	-4	8	7	0
Cc1ccc(Cl)cc1NC(=O)COC(=O)C12CC3CC(CC(C3)C1)C2	-13	67*!	x	x	4
CNC(=O)N(O)C1N(NC(=O)Nc2ccccc2)C(=S)SC1(C)C (configuration not stated)	-5	1	-6	2	-10
C[C@@H]1CCCCO[C@H](CN(C)S(=O)(=O)c2ccccc2)[C@H](C)CN([C@@H](C)CO)C(=O)c2cc(NS(=O)(=O)c3ccc(F)cc3)ccc2O1	33	x	1	12	x
CCN1/C(=C/c2cccc[n+]2C)Sc2ccc(OC)cc21	71*	7	38	13	13
